High-throughput results (PubChem)
SW480 rereplic: A quantitative high throughput screen for small molecules that induce DNA re-replication in SW480 colon adenocarcinoma cells; SW480 DNA re-replication, Hoechst DNA content imaging, 48 h; Potency, µM (highest dose often 46.1 µM), for inactives: at the highest dose re-replication activation, most hits filed as activators; 340,000 compounds, 1.8% hits; note: potency is the fitted concentration of half-maximal effect; % of control where 0% means no effect; nearly all actives have a fitted effect of over 55% in size
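SW480 cells exposed to compounds for 48 hr at 37 C, 5% CO2, then Hoechst-stained 40 min. Nuclear DNA content imaged by fluorescence scanning (405 nm excitation, 500-530 nm emission); re-replication scored as increased high-intensity nuclei.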
Vif-A3G inh: qHTS for Inhibitors of Vif-A3G Interactions: qHTS | DNA dC->dU-editing enzyme APOBEC-3G (Homo sapiens), Q9HC16 | HeLa A3G-eYFP + Vif (tagged APOBEC3G with the HIV-1 protein that degrades it), YFP fluorescence, overnight | Potency, µM (titrated, usually from 46.1 µM), for the others: top-dose activity, negative = active, usual class: inhibitors | 410,000 compounds, 0.076% hits; note: potency is the fitted concentration of half-maximal effect; % is set by controls: 0 for no effect and ±100 for the full control effect; nearly all actives have a fitted effect of over 60% in size
Target sequence (Q9HC16 whole entry, looked up): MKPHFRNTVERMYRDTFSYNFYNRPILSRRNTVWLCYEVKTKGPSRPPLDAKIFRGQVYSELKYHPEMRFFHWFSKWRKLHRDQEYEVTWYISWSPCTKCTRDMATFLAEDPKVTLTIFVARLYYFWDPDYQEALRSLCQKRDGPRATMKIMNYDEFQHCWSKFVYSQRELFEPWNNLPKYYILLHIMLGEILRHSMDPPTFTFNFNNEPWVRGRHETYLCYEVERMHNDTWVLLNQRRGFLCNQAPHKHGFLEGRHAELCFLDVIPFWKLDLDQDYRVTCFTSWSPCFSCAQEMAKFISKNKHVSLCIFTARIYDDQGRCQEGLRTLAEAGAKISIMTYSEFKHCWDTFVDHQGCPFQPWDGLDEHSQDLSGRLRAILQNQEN
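Read-out is eYFP fluorescence (Ex 488/Em 500-530) from Vif-expressing HeLa A3G-eYFP cells; more signal means A3G escaped Vif-mediated degradation. Cells plated overnight, compound pinned in, incubated overnight at 37 deg C.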
IL1B secr inh: qHTS for Inhibitors of Inflammasome Signaling: IL-1-beta AlphaLISA Primary Screen; THP-1 LPS/ATP IL-1B secretion, AlphaLISA, 16 h; stronger effect = lower value; activity change, % at 57.5 µM; 360,000 compounds, 4.7% hits; in the data active = activity change below about -50%; inconclusive = mostly about -30% to -49%; note: % is set by controls: 0 for no effect and ±100 for the full control effect
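Secreted IL-1B measured by AlphaLISA bead assay after 16 h compound exposure of THP-1 cells; compounds (final up to 57.5 uM) added 1 h before LPS (250 ng/mL) and ATP (1.25 mM) stimulation; lower signal means less secretion.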
Vif-A3F inh: qHTS for Inhibitors of Vif-A3F Interactions: qHTS. Potency, µM (series often up to 46.1 µM), for inactives: at the top dose activity, negative = active. 390,000 compounds, 0.2% hits. HeLa A3F-eYFP + Vif (tagged APOBEC3F with the HIV-1 protein that degrades it), YFP fluorescence increase; note: potency is the fitted concentration of half-maximal effect; % of control where 0% means no effect; nearly all actives have a fitted effect of over 65% in size
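HeLa cells stably expressing A3F-eYFP plus Vif, plated and incubated overnight at 37 deg C, then exposed to compounds overnight at 37 deg C. Blocked degradation read as raised yellow fluorescence (Ex 488/Em 500-530).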
Giardia kill: Small Molecules that selectively kill Giardia lamblia: qHTS; Giardia lamblia trophozoite viability; activity change, % at 7.66 µM, hits read low; 340,000 compounds, 0.15% hits; AID 540267, 2011; in the data active = activity change below about -80%; inconclusive = between about -30% and that limit;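 note: parasites exposed to compound for two days anaerobically before the ATP read; % is set by controls: 0 for no effect and ±100 for the full control effect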
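Luminescence from cellular ATP indicates surviving trophozoites (100 cells/well) following 48 hrs anaerobic compound treatment at 37 deg C; signal develops 15-30 min at room temperature.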
MCF10A rerep: A quantitative high throughput screen for small molecules that induce DNA re-replication in MCF 10a normal breast cells; MCF 10A DNA re-replication, Hoechst nuclear intensity, 48 h; Potency, µM (doses to about 46.1 µM), without a hit: at the top dose activity, positive = re-replication, actives largely listed as activators; 350,000 compounds, 2.9% hits; note: potency is the fitted concentration of half-maximal effect; % of control where 0% means no effect; nearly all actives have a fitted effect of over 50% in size
Active calls of the source: *; ? = inconclusive; · = no result shown; ! = a repeat was not active; [ ] = remark or other dose. Compounds with a hit are over-represented: about 6.9% of the library has one in this group of screens. Unless noted, calls come from the whole dose curve; as a rule, active = well fitted curve in the direction sought with a large enough effect; inconclusive = small, poorly fitted or top-dose-only effect, or another doubt; inactive = no such curve, though single readings can be large; an effect the other way counts as inactive or inconclusive.

SMILES	SW480 rereplic	Vif-A3G inh	IL1B secr inh	Vif-A3F inh	Giardia kill	MCF10A rerep
O=C(Nc1ccc(N2CCCCCC2)cc1)c1ccccc1Cl	13µM*	?	?	14%	6	6.5µM*
COC(=O)c1cccc(CN2C(=O)SC(Nc3ccccc3C)C2=O)c1 (configuration not stated)	·	-5%	·	4%	·	·
CCc1cccc2c(C(=O)COC(=O)c3ccc([N+](=O)[O-])s3)c[nH]c12	7%	1%	0	-23%	7	18%
COc1ccccc1C(=O)NCC(=O)N/N=C/c1cc(Br)ccc1OC(=O)/C=C\c1ccco1	?	-11%	61	-5%	-6	16µM*
COc1ccc2nc(N(CCN(C)C)C(=O)/C=C/c3cccs3)sc2c1	3%	-22%	-68*	-29%	-6	26%
COc1cc(C(=O)C(=O)N2CCN(c3ccccc3)CC2)cc(OC)c1OC	·	·	40	·	·	·
COc1ccc(-c2cn(Cc3ccc4ccccc4c3)nn2)cc1	-16%	0%	17	0%	0	-21%
CC(C)Oc1ccc(CNC(=O)C2CCCN(S(=O)(=O)c3ccc4c(ccn4C)c3)C2)cc1 (configuration not stated)	·	0%	·	0%	·	·
Cc1ccc(CNC(=O)C(C)n2c(=O)cc(-c3ccccc3)c3c(C)nn(C)c32)cc1 (configuration not stated)	·	0%	·	0%	·	·
Cc1ccc(S(=O)(=O)N2CCOCC2)cc1NC(=O)CSc1nc2ccccc2c(=O)n1Cc1ccccc1	-1%	-1%	?	5%	-4	9%
Cc1cc(N/N=C/c2ccc(O)c(C)c2O)nc(-c2ccccc2O)n1	?	-21%	-98*	6%	5	?
Nc1cc(Cl)ccc1C(=O)OCC(=O)NCc1cccs1	-4%	2%	-85*	-3%	-8	-8%
COC(=O)CN1C(=O)[C@@H]2[C@H](C1=O)[C@@H]1CC(C(=O)OC)=C[C@@H](C(=O)OC)C3C1=C(C(=O)[C@@]3(C)NC(=O)c1ccccc1)[C@@H]2C (some centres not stated)	·	2%	·	·	-19	·
CCOc1ccc(CC(=N)C2=C(O)CC(C)(C)CC2=O)cc1OCC	-2%	0%	30	-8%	-12	-3%
c1ccc2c(CSCCc3ccncc3)cccc2c1	16%	-8%	17	1%	7	?
CCCc1nc2ccccc2c(C(=O)OCC(=O)Nc2ccc(S(=O)(=O)N3CCOCC3)cc2)c1CC	21µM*	1%	-67*	2%	2	?
CCc1ccc(N2CC(C(=O)Nc3ccc(S(=O)(=O)N4CCOCC4)cc3)CC2=O)cc1 (configuration not stated)	-2%	-5%	-61*	4%	-4	3%
c1ccc2[nH]c(SCc3ccc(-c4nnco4)cc3)nc2c1	-7%	5%	-8	6%	-25	-4%
C[C@]12CC[C@@H]3c4ccc(OC(=O)c5ccccc5)cc4CC[C@H]3[C@@H]1CC[C@@H]2O	-43%	-1%	17	2%	2	30µM*!
O=C(CCNc1ccc(F)cc1)c1cccc([N+](=O)[O-])c1	?	-6%	-16	-5%	5	?
COc1ccc2sc(-c3ccc(N(C)C)cc3)c(C#CCCO)c2c1	4.1µM*	-22%	-9	-4%	12	?
CC(C)OC(=O)c1c(F)c(F)c(N2CCOCC2)c(F)c1F	1%	0%	-27	-5%	-3	3.3µM*
O=C(CSc1nnc(-c2csc3c2CCCC3)o1)Nc1ccccc1	-15%	-1%	-50*	1%	-14	2%
CC(C)N=c1scc(-c2cccs2)n1/N=C/c1ccc(O)c(O)c1O	?	-18%	-83*	?	17	?
Nc1c2c(=O)oc(-c3ccccc3)cc2nn1-c1ccccc1	16µM*	-19%	-99*	-8%	-6	?
SMILES	SW480 rereplic	Vif-A3G inh	IL1B secr inh	Vif-A3F inh	Giardia kill	MCF10A rerep
Cc1nnc(Sc2nc3ccccc3o2)c2ccccc12	?	1%	-99*	-6%	4	13µM*
Cc1ccc(Cl)cc1NC(=O)C[n+]1ccc(Cc2ccc([N+](=O)[O-])cc2)cc1	3%	0%	-82*	1%	-4	?
O=C(N/N=C/c1ccc(Br)s1)c1c[nH]c2ccccc12	0%	-15%	-81*	0%	-12	12%
CCN1CCN(c2cc(N3CCN(C(=O)c4ccco4)CC3)c3c4c(onc24)-c2ccccc2C3=O)CC1	2%	?	-52*	?	-1	?
COc1ccccc1-c1nnc2sc(COc3ccc(Cl)cc3Cl)nn12	5%	0%	-76*	0%	26	?
COc1ccc(NC(=O)c2ccc(-n3c(C)ccc3C)cc2)c(OC)c1	?	-5%	-75*	0%	12	?
CCOC(=O)c1c(C)n(-c2ccccc2)c2ccc(O)cc12	-37%	-4%	23	0%	-11	?
C(=C\c1nc2ccccc2s1)/c1ccc2c(c1)OCO2	·	1%	·	·	·	·
COc1ccc(-c2nc(NC(=O)c3ccc(OCC(=O)Nc4ccc(F)cc4)c(OC)c3)sc2C)cc1	21%	-15%	-1	-15%	7	21µM*
O=c1c2ccccc2c(C=Nc2ccccc2O)c(O)n1-c1nccs1	0%	9%	-29	?	8	14%
Cn1cc(C(=O)c2cccc(Cl)c2)cc1/C=N\O	2%	3%	-64*	4%	25	3%
Cc1nn(-c2ccc(Cl)cc2)c(Cl)c1/C=C(\C#N)C(N)=O	11%	-1%	-6	5%	-21	?
N/C(=N\OC(=O)c1ccccc1Cl)c1cccc([N+](=O)[O-])c1	4%	0%	11	-4%	23	0%
Cc1ccccc1Nc1cc(C)c2c(O)cccc2n1	-9%	3%	-87*	1%	21	1%
O=C(Nc1ccccc1)N1CCC(c2ccccc2)C1 (configuration not stated)	2%	-7%	-17	1%	-15	27%
